# Source: PubChem BioAssay
# ELG1 genotox: induces genotoxicity in HEK293T cells with luciferase-tagged ELG1 | HEK293T ELG1-luciferase reporter, luminescence, 16 h | Potency, µM (titrated, usually from 46 µM), inactives show top-dose activity change, positive = activation, most hits filed as activators | AID 504466 | 330,000 tested, 1.3% active; further: % of control where 0% means no effect; nearly all actives have a fitted effect of over 60% in size
#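 Screening used a luciferase reporter fused to human ELG1 in HEK293T cells. Luminescence was read on a CCD plate imager after 16 hr exposure and 30 min ONE-Glo incubation.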
# NPC1 prom act: activates the NPC1 promoter; Huh7 NPC1 promoter luciferase reporter, 24 h; Potency, µM (doses to about 9.22 µM), for inactives: top-dose activation, hits mostly activators; 320,000 tested, 2.4% active; further: % of control where 0% means no effect; nearly all actives have a fitted effect of over 60% in size
#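 Huh7 cells stably carrying NPC1 promoter–luciferase, plated in Opti-MEM with 10% FBS for 2 h, were exposed to compound in DMSO for 24 h at 37 °C; luciferase reagent was added for 10 min and luminescence read.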
# SMN2 splice enh: SMN2 splice variant enhancement. HEK293 SMN2-luciferase splicing reporter, luminescence, 30-36 h. Potency, µM (titrated, usually from 46.1 µM), without a hit: at the top dose activity change, positive = activation, most hits filed as activators. 210,000 tested, 2.8% active. AID 1458; further: % of control where 0% means no effect; nearly all actives have a fitted effect of over 55% in size
#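 HEK293 cells carry an SMN2 minigene-luciferase reporter in which exon 7 inclusion puts luciferase in frame. Cells were seeded at 2000 cells/well, attached for 10-12 hours, then exposed to compounds for 30-36 hours at 37C before ONE-Glo luminescence.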
# KinaseGlo FLuc: blocks Kinase-Glo luciferase, a counter-screen artifact; Kinase-Glo luciferase, ATP luminescence, 8 min; Potency, µM (highest dose often 38.3 µM), without a hit: at the top dose activity change, negative = inhibition, actives largely listed as inhibitors; 200,000 tested, 0.28% active; further: on the % scale 0 is the no-effect control and ±100 the full control effect; nearly all actives have a fitted effect of over 60% in size
#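 Substrate mix (final 50 mM imidazole pH 7.2, 50 mM KCl, 7 mM MgCl2, 10 uM ATP, 0.01% Tween 20, 0.05% BSA) plus pin-tool compound, then Kinase-Glo detection mix; 8 min ambient, luminescence read.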
# Rab9 promoter act: activates the Rab9 promoter. Huh7 Rab9 promoter-luciferase reporter, luminescence, 24 h. Potency, µM (top dose mostly 9.22 µM), inactives show at the highest dose activation, negative = inhibition, hits mostly activators. 320,000 tested, 2.8% active; further: % of control where 0% means no effect; nearly all actives have a fitted effect of over 60% in size
#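 Luciferase signal after 10 min detection reagent at ambient indicates Rab9 promoter upregulation; stably transfected Huh7 cells were treated 24 h with compound in DMSO at 37 °C, 5% CO2.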
# FLuc counter: inhibits or activates purified firefly luciferase, miR-21 counter-screen; P08659; purified FLuc, Km substrates, luminescence inhibition; Potency, µM (highest dose often 57.5 µM), inactives show top-dose activity change, negative = inhibition, hits mostly inhibitors; 360,000 tested, 6.9% active;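 further: plate controls were vehicle for no effect and reference inhibitor for full effect; nearly all actives have a fitted effect of over 55% in size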
# Target sequence (P08659 whole entry, looked up): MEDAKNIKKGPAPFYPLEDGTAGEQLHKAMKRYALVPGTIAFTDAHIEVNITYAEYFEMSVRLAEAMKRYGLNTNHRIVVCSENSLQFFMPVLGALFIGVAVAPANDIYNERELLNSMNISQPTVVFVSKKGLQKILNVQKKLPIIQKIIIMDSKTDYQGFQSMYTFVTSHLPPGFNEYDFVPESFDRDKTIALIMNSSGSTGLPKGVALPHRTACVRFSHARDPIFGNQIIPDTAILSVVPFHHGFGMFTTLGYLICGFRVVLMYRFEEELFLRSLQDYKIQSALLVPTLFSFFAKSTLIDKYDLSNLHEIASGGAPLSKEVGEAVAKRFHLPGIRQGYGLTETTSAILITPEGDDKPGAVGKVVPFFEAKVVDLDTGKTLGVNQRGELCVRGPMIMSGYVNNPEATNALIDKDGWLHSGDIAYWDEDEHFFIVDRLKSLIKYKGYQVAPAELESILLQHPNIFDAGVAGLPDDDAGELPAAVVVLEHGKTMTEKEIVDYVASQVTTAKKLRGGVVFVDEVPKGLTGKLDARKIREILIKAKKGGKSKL
#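 Purified P. pyralis luciferase (10nM final) with 10uM D-luciferin and 10uM ATP (Km levels) in 50mM Tris acetate pH 7.5, 10mM Mg acetate, 0.01% Tween-20, 0.05% BSA; qHTS 6-point titration, ~60 µM downward; luminescence read.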
# Starred values were filed as active, the others as inactive; ? = inconclusive; / = no result shown; [ ] = remark or other dose. Only some compounds are listed: those with a hit (about 7.4% of all), similar ones and a draw of the others. The call rests on the fitted dose curve; in most records, active means well fitted curve in the direction sought with a large enough effect; inconclusive means small, poorly fitted or top-dose-only effect, or another doubt; inactive means no such curve, though single readings can be large; an effect the other way counts as inactive or inconclusive. Potency means the concentration at half of the fitted maximal effect.
SMILES,ELG1 genotox,NPC1 prom act,SMN2 splice enh,KinaseGlo FLuc,Rab9 promoter act,FLuc counter
Cc1cccc(NCc2nnc3n2CCCCC3)c1C,/,/,/,/,/,-3%
Cc1ccc(NC(=O)Cn2c(/C=C/c3ccccc3)nc3ccccc32)cc1C,?,2%,18%,-1%,2%,?
CC(C)(C)c1ccc(/C=C/C(=O)N2CCOCC2)cc1,?,?,3.2µM*,0%,?,11µM*
Cc1occc1-c1nc(-c2ccncc2)no1,18µM*,13%,?,-23%,10%,?
O=C(c1cc2c(ccc3ccccc32)o1)N1CCN(c2ncc(C(F)(F)F)cc2Cl)CC1,-1%,-1%,3%,-2%,-7%,2%
O=C(Nc1nc2ccccc2[nH]1)c1cc(F)cc(F)c1,?,1.8µM*,/,/,0.63µM*,2.7µM*
O=C(O)[C@H]1C[C@@H](CP(=O)(O)O)CCN1,/,/,/,-4%,/,/
COC(=O)/C(=C1/Oc2cc(C)oc(=O)c2S1)C(F)(F)F,-8%,-14%,-133%,1%,-3%,-2%
Cc1ccc(-c2cc(NC(=O)c3cccc(C)c3)on2)cc1,/,/,?,/,/,-14%
COCCCNc1nc2c(-c3cccc(Br)c3)nnn2c2ccccc12,/,/,6%,/,/,-5%
COc1ccc(/C=C/C(=O)NC(=S)N2CCN(c3ccccc3OC)CC2)cc1,18%,4µM*,/,/,?,?
COc1ccc(/C=C/c2c(-c3ccc(OC)cc3)oc(=O)c3cc(OC)c(OC)cc23)cc1,0%,/,/,/,/,/
CCCCOc1cccc(-c2nnc(N)s2)c1,?,3%,?,2%,9%,?
Cc1cc(C(=O)CSc2n[nH]c(N)n2)c(C)n1-c1cccc(F)c1,?,28%,?,0%,?,24µM*
Cc1cc2nc(-c3cccnc3SCC(=O)NC(C)C)[nH]c2cc1C,23µM*,2.8µM*,11µM*,?,2.2µM*,2.7µM*
CC(C)/C=C1\CC/C(=C\c2ccc(N(C)C)cc2)C1=O,9.2µM*,3.5µM*,?,-1%,?,0.95µM*
CN(C)c1ccc(NC(=O)c2ccc3nsnc3c2)cc1,2.6µM*,?,22µM*,-4%,3.2µM*,5.4µM*
Cc1ccc(NC(=O)c2cccc(C(=O)OC(C)C)n2)c(Br)c1,-1%,-3%,13%,0%,-3%,?
CCCn1c(C)cc(C(=O)COC(=O)c2cc(S(=O)(=O)NCC(C)C)c(Cl)cc2Cl)c1C,8%,1%,?,-3%,-6%,9.5µM*
COc1ccc(Nc2nc(N)nc(CSc3nncn3C)n2)cc1,21µM*,17%,19%,-3%,?,15µM*
O=C(COc1ccc(Cl)cc1Cl)NC1CCSC1=O (stereo not given),16µM*,?,?,-2%,3.5µM*,11µM*
Nc1ccc(OCCc2ccccc2)cc1,17%,?,/,/,?,-12%
CCCC(=O)Oc1cccc(C2NC(=O)c3ccccc3O2)c1 (stereo not given),-4%,1%,/,/,2%,-11%
COC(=O)c1ccccc1NC(=O)Cn1c(=O)n(CCCC(=O)NCc2ccccc2OC)c(=O)c2ccccc21,/,/,3%,/,/,2%
c1ccc2[nH]c(CCCc3nc4ccccc4[nH]3)nc2c1,1%,7%,/,/,-2%,-1%
SMILES,ELG1 genotox,NPC1 prom act,SMN2 splice enh,KinaseGlo FLuc,Rab9 promoter act,FLuc counter
Cc1cc(C(=O)N/N=C/c2cccnc2)c(C)o1,0%,-1%,-6%,-9%,15%,?
COc1ccc(N2C(=O)c3ccccc3NC2(C)C)cc1,-2%,?,8.9µM*,0%,?,-2%
Cc1ccc(NC(=O)COc2ccccc2[N+](=O)[O-])nc1,0%,3.2µM*,2.8µM*,?,0.79µM*,2.1µM*
Cc1ccc(S(=O)(=O)N/N=C/c2ccc(O)cc2O)cc1[N+](=O)[O-],-2%,-2%,/,/,-2%,-21%
CCc1ccccc1N(CC)C(=O)c1c(C)oc2ncnc(N3CCOCC3)c12,/,/,/,/,/,25%
CCOC(=O)c1c(C)oc2nc(C)nc(NCc3cccc(Cl)c3)c12,/,/,/,/,/,6%
CCN(Cc1ccccc1)C(=O)COc1ccccc1,1%,-3%,/,/,-2%,1%
Nc1nc(Cl)cc(NCCO)n1,/,/,-4%[9.22 µM],-2%[7.66 µM],/,/
Fc1ccccc1CSc1nc2ccccc2[nH]1,?,1.8µM*,5.6µM*,?,1.3µM*,2.4µM*
O=C(COc1ccccc1)OCc1cc2ccccc2[nH]c1=O,-7%,-1%,-6%,2%,0%,21µM*
Cc1cccc(C(=O)OC2CCOC2=O)c1O (stereo not given),-1%,-6%,/,/,-3%,-1%
CCCN1C(=O)C2(c3ccccc31)c1c(oc3ccc(F)cc3c1=O)C(=O)N2CCCOC(C)C (stereo not given),/,/,-7%,/,/,-6%
O=C(OCC(=O)N1CCc2ccccc21)c1c2c(nc3ccccc13)CCCCC2,-11%,3%,3%,-1%,2%,4.3µM*
COc1ccc(CCNC(=O)c2ccc(CN3CCOCC3)cc2)cc1,1%,12%,-15%,-1%,-3%,?
Oc1ccc(C2=NNC(=NCc3ccc4c(c3)OCO4)SC2)c(O)c1,?,-24%,28%,0%,-19%,?
C=CCc1c(C)nc(-c2ccccc2)nc1Nc1ccc(O)cc1,-4%,1%,-30%,0%,-6%,-3%
Cc1nnc(N/N=C\c2ccc(-c3ccccc3[N+](=O)[O-])o2)n1N,5%,13%,14%,0%,6%,?
CN(c1ccccc1)S(=O)(=O)c1nnc(NC(=O)c2cccs2)s1,/,/,/,/,/,1.1µM*
O=C(N/N=C/C(Cl)=C/c1ccccc1)c1ccccn1,?,4µM*,13µM*,-15%,1.8µM*,4.8µM*
COc1ccc(Nc2nc(N)nc(CSc3nccn3C)n2)cc1,?,1.4µM*,/,-2%,1.8µM*,21µM*
Cc1ccc(NC(=S)/N=C(\N)Nc2nc(C)c3ccccc3n2)cc1C,-1%,-8%,-29%,1%,-10%,11µM*
COc1cccc(NC(=O)Nc2ccc(CC(=O)O)cc2)c1,1%,-7%,-8%,-2%,2%,19µM*
COc1ccc(-c2cn3c(C)c(C(=O)NC(C)C)sc3n2)cc1,15%,24%,-4%,-5%,?,?
CCCCC(=O)OCC(=O)Nc1ccc(SC(F)F)cc1,2%,2%,-5%,1%,4%,21µM*
